Test results from ChEMBL document CHEMBL3433997, “St. Jude Leishmania screening dataset” (2016).

Key:
Format in all cases: functional
[1] = biological target: Solute carrier family 2, facilitated glucose transporter member 1 (Homo sapiens) (UniProt P11166); experiment: ST_JUDE_LEISH: Cytotoxicity at 2uM final concentration against transgenic Leishmania Mexicana promastigotes LmGLUT1 that are glucose transport deficient and complemented with the human glucose transporter GLUT1. Activity is measured by DNA content using SYBR green in vitro
[2] = biological target: Hexose transporter 1 (Plasmodium falciparum) (UniProt O97467); experiment: ST_JUDE_LEISH: Cytotoxicity at 2uM final concentration against transgenic Leishmania Mexicana promastigotes LmPfHT that are glucose transport deficient and complemented with the Plasmodium falciparum hexose transporter. Activity is measured by DNA content using SYBR green in vitro
[3] = biological target: Glucose transporter (Leishmania mexicana) (UniProt O61059); experiment: ST_JUDE_LEISH: Cytotoxicity at 2uM final concentration against transgenic Leishmania Mexicana promastigotes LmGT2 that are glucose transport deficient and complemented with the L. Mexicana glucose transporter 2. Activity is measured by DNA content using SYBR green in vitro

Sequence of Solute carrier family 2, facilitated glucose transporter member 1 (Homo sapiens) (P11166 whole entry): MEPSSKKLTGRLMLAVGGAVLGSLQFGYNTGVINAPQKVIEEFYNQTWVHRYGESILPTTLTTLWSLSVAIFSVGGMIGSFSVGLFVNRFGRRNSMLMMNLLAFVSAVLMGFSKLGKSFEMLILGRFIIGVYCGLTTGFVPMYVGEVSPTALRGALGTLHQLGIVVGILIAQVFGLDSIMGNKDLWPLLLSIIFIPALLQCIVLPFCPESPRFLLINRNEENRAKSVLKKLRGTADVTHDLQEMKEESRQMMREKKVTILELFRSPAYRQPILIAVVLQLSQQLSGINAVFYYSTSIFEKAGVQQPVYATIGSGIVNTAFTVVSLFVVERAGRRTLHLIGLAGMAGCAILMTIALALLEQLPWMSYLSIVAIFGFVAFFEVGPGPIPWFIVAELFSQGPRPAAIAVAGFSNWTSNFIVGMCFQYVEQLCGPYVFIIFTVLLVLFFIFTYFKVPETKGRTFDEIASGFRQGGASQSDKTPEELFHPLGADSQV

SMILES: O=C(Nc1ccc2c(c1)CCN2C1CCN(Cc2cc(F)cc(F)c2F)C1)c1ccco1 (stereo unspecified)
- inhibition [1]: 1.75%
- inhibition [2]: 2.07%
- inhibition [3]: 3.47%

SMILES: COc1ccc2nccc([C@@H](O)CN3CCC(NC(=O)/C=C/c4cccc(C)c4)CC3)c2c1
- inhibition [1]: 11%
- inhibition [2]: 9.47%
- inhibition [3]: 3.43%

SMILES: Cc1cccc2nc(-c3ccc(-c4ccc(NC(=O)CN5CCN(C)CC5)cc4)s3)[nH]c12
- inhibition [1]: -0.59%
- inhibition [2]: -1.98%
- inhibition [3]: -1.35%

SMILES: Cc1ccc2[nH]c(C3CCCNC3)c(-c3ccncc3)c2c1 (stereo unspecified)
- inhibition [1]: 9.43%
- inhibition [2]: 9.43%
- inhibition [3]: 8.51%

SMILES: CCOc1ccc(NC(=O)c2cccc(CN3CCCN(Cc4cccc(O)c4)CC3)c2)cc1
- inhibition [1]: -0.94%
- inhibition [2]: 0.07%
- inhibition [3]: 0.81%

SMILES: CN(C)CC(O)C(c1ccccc1)c1ccc(Cl)cc1 (stereo unspecified)
- inhibition [1]: 5.17%
- inhibition [2]: 1.04%
- inhibition [3]: 0.76%

SMILES: CNC(=O)c1cnc(Nc2ccc(OCC(O)CN(C)C)cc2)nc1Nc1cccc(OC)c1 (stereo unspecified)
- inhibition [1]: 3.9%
- inhibition [2]: -2.08%
- inhibition [3]: 4.47%

SMILES: Fc1ccc(CNc2ccc3ncc(-c4cccnc4)n3n2)cc1
- inhibition [1]: 2.61%
- inhibition [2]: 2.21%
- inhibition [3]: 0.67%

SMILES: Cc1cc(NCC(c2ccccc2)c2ccccc2)nc(NCc2ccc(C(F)(F)F)cc2)n1
- inhibition [1]: 5.66%
- inhibition [2]: 6.13%
- inhibition [3]: 3.66%

SMILES: CN=C(Nc1c(Cl)cccc1Cl)N(C)C
- inhibition [1]: 2.85%
- inhibition [2]: 4.13%
- inhibition [3]: 4.17%

SMILES: CC(=O)N[C@H](C(=O)Nc1cccc(-c2ccc(-c3nc4cccc(C)c4[nH]3)s2)c1)C(C)C
- inhibition [1]: 3.65%
- inhibition [2]: 2.85%
- inhibition [3]: 2.08%

SMILES: NC1CCN(c2cnn(Cc3cccc(NC(=O)Nc4ccc(-c5ccccc5)cc4)c3)c(=O)c2Cl)CC1
- inhibition [1]: 1.64%
- inhibition [2]: 1.72%
- inhibition [3]: 2.25%

SMILES: Cc1cc(-c2ccc(NC(=O)Nc3ccc4nccc(N5CCN(C)CC5)c4c3)cc2C)cc(C)n1
- inhibition [1]: 7.15%
- inhibition [2]: 5.84%
- inhibition [3]: 8.51%

SMILES: COc1ccc(N2CCN(CCCOc3ccc(NC(=O)c4cc(Cl)cc(Cl)c4)cc3)CC2)c(OC)c1
- inhibition [1]: 6.5%
- inhibition [2]: 5.97%
- inhibition [3]: 6.22%

SMILES: CC(C)CNCc1cccc(-c2ccc(CNC3CCN(Cc4ccccc4)CC3)cc2)c1
- inhibition [1]: 6.62%
- inhibition [2]: 7.43%
- inhibition [3]: 4.78%

SMILES: COc1cc(NC(=O)c2ccc3oc4ccccc4c3c2)ccc1OCCN1CCCCC1
- inhibition [1]: -0.45%
- inhibition [2]: 1.28%
- inhibition [3]: 0.62%

SMILES: CCCC(CNCc1cccc(SC(F)(F)F)c1)CNc1cc(=O)c2ccccc2[nH]1 (stereo unspecified)
- inhibition [1]: -0.14%
- inhibition [2]: 1.41%
- inhibition [3]: 3.17%
